C diff HTS: C. difficile growth inhibition. AID 1259249. 86,000 tested, 0.25% active. growth activity, negative = inhibition, % at 16 µg/mL (by protocol). Clostridium difficile clinical isolate growth, OD600, 24 h; hits give low values;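 active = mean growth activity at or below -80% and every replicate also at or below -80%; inconclusive = mean at or below -80% but some replicate above -80%; inactive = mean growth activity above -80%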;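 note: 0% = DMSO wells and -100% = levofloxacin 16 µg/mL wells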
Pf Dd2 inh: P. falciparum Dd2 growth inhibition. SYBR Green, 72 h; hits give low values. AID 1159554. 94,000 tested, 2.3% active. activity change, % at 10 µM; in the data active = activity change below about -80%; inconclusive = no clear call, values can overlap the other calls
Starred values were filed as active, the others as inactive; u = inconclusive; x = no result given; ! = not confirmed by another sample. Compounds with a hit are over-represented: about 2.4% of the library has one in this group of screens.

SMILES	C diff HTS	Pf Dd2 inh
C[C@H](CO)N1C[C@H](C)[C@H](CN(C)Cc2ccc(Cl)c(Cl)c2)Oc2c(NS(=O)(=O)c3ccc(F)cc3)cccc2C1=O	8	-15
O=C(CN1CCOCC1)N1CC(=O)N2[C@@H](CO)[C@H](c3ccc(/C=C/c4ccccc4)cc3)[C@@H]2C1	-14	-47
O=C(C[C@@H]1C=C[C@@H](NC(=O)C2CCC2)[C@H](CO)O1)NC1CCCCC1	-1	x
COc1ccccc1S(=O)(=O)N[C@@H]1CC[C@H](CCNC(=O)C2CCOCC2)O[C@@H]1CO	4	-14
C[C@@H]1CN([C@H](C)CO)C(=O)c2cc(NC(=O)Nc3ccccc3)ccc2O[C@@H](C)CCCCO[C@H]1CN(C)Cc1ccc2c(c1)OCO2	26	-82*
COCC(=O)N1CCC2(CC1)CN(Cc1cc(F)ccc1F)[C@@H](CO)c1[nH]c3cc(OC)ccc3c12	x	-53
O=C(C[C@@H]1C=C[C@H](NC(=O)Nc2cccc(F)c2)[C@@H](CO)O1)NCC1CC1	-2	19
COc1cccc(CNC(=O)[C@H]2[C@H](CO)[C@H]3Cn4c(cccc4=O)[C@@H]2N3C(=O)C2CCCC2)c1	-1	-81*
C[C@@H]1CN([C@@H](C)CO)C(=O)c2cccc(NC(=O)c3cnccn3)c2O[C@@H]1CN(C)Cc1ccc(-c2ccccc2)cc1	9	-87*
Cc1ccccc1S(=O)(=O)N(C)C[C@@H]1OCc2ccccc2-c2c(n(C)c3ccccc23)C(=O)N([C@@H](C)CO)C[C@@H]1C	x	-89*
COCC(=O)N1CCC2(CC1)CN(S(C)(=O)=O)[C@H](CO)c1c2c2ccc(OC)cc2n1C	-6	14
CC(=O)N1CC[C@H]2[C@H](CO)Nc3ccc(C#Cc4ccccc4F)cc3[C@H]21	-7	-21
O=C(C[C@H]1CC[C@H]2[C@@H](COC[C@H](O)CN2C(=O)Nc2ccc(C(F)(F)F)cc2)O1)NC1Cc2ccccc2C1	-90*!	-30
O=C(CC(F)(F)F)N1C[C@@H]2[C@H](c3ccccc31)[C@H](CO)N2CC1CCCCC1	2	3
O=C(C[C@H]1CC[C@H]2[C@@H](COC[C@@H](O)CN2Cc2nccs2)O1)NCc1ccc(Oc2ccccc2)cc1	2	-1
CS(=O)(=O)Nc1ccc2c(c1)[C@@H]1C[C@@H](CC(=O)N3CCCCC3)O[C@H](CO)[C@@H]1O2	-3	-1
C[C@@H]1CCCCO[C@H](CN(C)C(=O)Nc2ccc(F)cc2)[C@H](C)CN([C@H](C)CO)C(=O)c2cc(NC(=O)Cc3ccccc3)ccc2O1	8	-85*
CCNC(=O)C[C@@H]1C=C[C@H](NC(=O)C2CCOCC2)[C@@H](CO)O1	4	-3
COc1ccc2c3c(n(C)c2c1)[C@H](CO)N(Cc1ccc2c(c1)OCO2)CC31CN(C(=O)c2ccc3c(c2)OCO3)C1	4	-88*
COc1ccc(NC(=O)N2CCCCN3[C@H](CO)[C@H](c4ccc(C#CCC(C)C)cc4)[C@@H]3C2)cc1	-12	-90*
Cc1ccc(S(=O)(=O)N(C)C[C@@H]2Oc3c(NC(=O)CCCCCC(=O)Nc4ccccc4N)cccc3C(=O)N([C@@H](C)CO)C[C@H]2C)cc1	-6	-88*
C[C@@H]1CCCCO[C@H](CN(C)S(=O)(=O)c2ccc(Cl)cc2)[C@@H](C)CN([C@@H](C)CO)C(=O)c2cc(NC(=O)C3CCCCC3)ccc2O1	-1	-81*
CCN1[C@H](C(=O)NC2CCCC2)[C@@H](CO)[C@@H]2Cn3c(ccc(-c4ccccc4F)c3=O)[C@@H]21	1	-15
Cc1ccc(S(=O)(=O)N(C)C[C@@H]2OCCCC[C@@H](C)Oc3ccc(NC(=O)CCCCCC(=O)Nc4ccccc4N)cc3C(=O)N([C@H](C)CO)C[C@@H]2C)cc1	-2	x
C[C@@H]1CN([C@H](C)CO)C(=O)c2cc(NC(=O)Nc3cccc4ccccc34)ccc2O[C@@H](C)CCCCO[C@@H]1CN(C)S(=O)(=O)c1ccc(F)cc1	-1	-87*
SMILES	C diff HTS	Pf Dd2 inh
CCCC#Cc1cnc2c(c1)C(=O)N([C@H](C)CO)C[C@H](C)[C@H](CN(C)C(=O)Nc1cc(F)ccc1F)O2	-4	-35
C[C@@H]1CCCCO[C@H](CN(C)S(=O)(=O)c2ccc(F)cc2)[C@H](C)CN([C@@H](C)CO)C(=O)c2cc(NC(=O)c3ccccc3)ccc2O1	-5	-54
Cc1ccccc1S(=O)(=O)N1[C@H](C#N)[C@@H](c2ccc(C#CC3CCCC3)cc2)[C@@H]1CO	21	-61
CCC(=O)N1[C@H](C(=O)N(C)C)[C@@H](CO)[C@@H]2Cn3c(ccc(-c4ccccc4)c3=O)[C@@H]21	1	9
CNC[C@@H]1Oc2ccc(NC(=O)NC3CCCCC3)cc2C(=O)N([C@@H](C)CO)C[C@H]1C	-4	2
Cc1ccccc1S(=O)(=O)N1[C@H](C#N)[C@@H](c2ccc(C#CC3CC3)cc2)[C@@H]1CO	3	-85*
COc1ccc2c3c(n(C)c2c1)[C@H](CO)N(Cc1ccccc1OC)CC31CN(CC2CC2)C1	11	-49
C[C@@H]1CN([C@@H](C)CO)C(=O)c2c(c3ccccc3n2C)-c2ccccc2CO[C@H]1CN(C)Cc1ccc(-c2ccccc2)cc1	53	-37
C[C@H]1CN([C@@H](C)CO)S(=O)(=O)c2ccc(-c3cccnc3)cc2O[C@H]1CN(C)Cc1cccnc1	12	7
CCCc1cn(CC[C@H]2CC[C@@H](NC(=O)C3CCC3)[C@H](CO)O2)nn1	2	-7
C[C@@H]1CN([C@H](C)CO)C(=O)c2cc(NC(=O)Nc3ccccc3)ccc2O[C@H]1CN(C)C(=O)Nc1ccc2c(c1)OCO2	x	28
c1cncc(-c2ccc(C3[C@@H]4CN(Cc5nccs5)C[C@H]3N4)cc2)c1 (stereo not given in full)	-2	-88*!
COc1ccc(S(=O)(=O)N(C)C[C@@H]2OCCCC[C@H](C)Oc3ccc(NC(=O)Nc4ccc(C(F)(F)F)cc4)cc3C(=O)N([C@@H](C)CO)C[C@H]2C)cc1	6	-86*
N#C[C@H]1[C@H](c2ccc(C#Cc3ccccc3F)cc2)[C@H](CO)N1C(=O)C1CCCC1	-8	-41
O=C(C[C@@H]1CC[C@@H]2[C@H](COC[C@@H](O)CN2C(=O)Nc2ccc(C(F)(F)F)cc2)O1)NC1Cc2ccccc2C1	-100*!	-26
COc1ccc2c3c([nH]c2c1)[C@H](CO)N(C(=O)c1ccncc1)CC31CN(C(=O)NC(C)C)C1	-3	4
C[C@H]1CN([C@@H](C)CO)S(=O)(=O)c2ccc(C#Cc3ccc(F)cc3)cc2O[C@H]1CN(C)S(=O)(=O)c1ccc(F)cc1	4	-22
O=C(C[C@H]1CC[C@H](NS(=O)(=O)c2cccc(F)c2)[C@@H](CO)O1)N1CCCCC1	1	24
COc1ccc(NC(=O)N(C)C[C@H]2OCCCC[C@H](C)Oc3ccc(NC(=O)Cc4ccccc4)cc3C(=O)N([C@H](C)CO)C[C@H]2C)cc1	0	-87*
C[C@H](CO)N1C[C@H](C)[C@@H](CN(C)C(=O)CCCN(C)C)OCCCC[C@H](C)Oc2ccc(NC(=O)CCC(F)(F)F)cc2C1=O	-2	13
C[C@H]1CCCCO[C@H](CN(C)C(=O)Nc2ccc(C(F)(F)F)cc2)[C@@H](C)CN([C@@H](C)CO)C(=O)c2cc(NC(=O)Nc3ccccc3)ccc2O1	-3	-83*
CNC(=O)C[C@H]1CC[C@H]2[C@@H](COC[C@@H](O)CN2Cc2ccc(Cl)c(Cl)c2)O1	3	15
